Screens as filed in PubChem.
A selection: hits, their analogues and other compounds. The true share with any hit is near 2.6%.
M18AAP inhibitor = PfM18AAP enzyme inhibition. recombinant PfM18AAP, H-Glu-NHMec fluorogenic cleavage. inhibition, % at 7.35 µM. hit rate 1.2% among 290,000;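 active = inhibition above the campaign mean inhibition over all tested compounds plus 3 SD, cut at about 28% in these data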;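 note: 0% = plate median of test compound wells and 100% = 2 mM ZnCl2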
Exocytosis inh = lytic granule exocytosis inhibition; AID 651702; inhibition, % at 10 µM; TALL-104 LAMP-1 surface exposure, flow cytometry; cells stimulated with thapsigargin and PMA; hit rate 0.66% among 360,000;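 active = inhibition above about 55%, limit read from the data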
ABHD5 PLIN5 PPI = blocks binding of human ABHD5 to perilipin-5; Q00G26+Q8WTS1; Split G. princeps luciferase complementation, luminescence, 4 h; inhibition, % at 4 µM; hit rate 0.78% among 360,000; AID 602281;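 active = inhibition above the mean inhibition across every tested compound plus 3 SD, cut at about 22% in these data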;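 note: 0% = DMSO only wells and the 100% control is not disclosed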
Rce1 inh = inhibitors of yeast Ras-converting enzyme; Q03530; yeast membranes, quenched prenylated peptide cleavage fluorescence; calls only; hit rate 0.27% among 290,000; AID 2563;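 active = fall in fluorescence gain of 50% or more versus controls, with final raw signal at or below 3038400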;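 note: plate controls were neutral control wells for no effect and wells lacking membranes for full effect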
Platelet DG rel = modulates dense granule release in human platelets; human platelet-rich plasma, SFLLRN dense granule ATP release, luminescence; inhibition, %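 (compounds screened at 7.5 µM in platelet-rich plasma)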; hit rate 0.22% among 300,000; AID 1663;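 active = mean replicate score, as percent of positive control, at or above 50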
ABHD5-PLIN5 conf = confirmation of human ABHD5-PLIN5 interaction inhibitors | shares compounds with ABHD5 PLIN5 PPI | biochemical ABHD5-PLIN5 interaction, luminescence | inhibition, % at 4 µM | hit rate 67% among 2,200 | AID 651612; in the data active = inhibition above about 23%;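 note: 0% = DMSO vehicle wells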
HNF4 split-luc = active in HNF4 split-luciferase counter-screen for ABHD5-PLIN5 inhibitors; shares compounds with ABHD5 PLIN5 PPI; hit rate 77% among 2,200; inhibition, % at 4 µM; AID 651674; HNF4 dimerization, luminescence, biochemical;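 active = mean inhibition across replicate wells exceeding the computed hit threshold, cut at about 13% in these data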;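 note: light from luciferase halves that rejoin when HNF4 fusion proteins dimerize; 0% = DMSO only wells and the 100% control is not given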
Target sequence (P41235 whole entry, looked up, the tested form may be a part): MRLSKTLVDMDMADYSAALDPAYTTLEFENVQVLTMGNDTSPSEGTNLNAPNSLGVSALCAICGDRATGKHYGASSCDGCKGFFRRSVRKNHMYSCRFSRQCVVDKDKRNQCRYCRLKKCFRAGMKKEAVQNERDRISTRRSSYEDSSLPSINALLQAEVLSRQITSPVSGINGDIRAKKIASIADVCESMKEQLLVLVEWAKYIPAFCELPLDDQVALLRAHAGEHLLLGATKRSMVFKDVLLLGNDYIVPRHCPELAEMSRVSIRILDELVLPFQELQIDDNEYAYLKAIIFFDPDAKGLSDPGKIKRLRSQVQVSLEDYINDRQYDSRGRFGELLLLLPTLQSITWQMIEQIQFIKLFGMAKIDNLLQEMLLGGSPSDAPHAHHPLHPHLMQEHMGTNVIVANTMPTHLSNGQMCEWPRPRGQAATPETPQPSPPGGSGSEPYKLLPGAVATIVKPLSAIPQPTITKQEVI
* = called active by the depositor; i = inactive; / = not tested or not shown.

SMILES	M18AAP inhibitor	Exocytosis inh	ABHD5 PLIN5 PPI	Rce1 inh	Platelet DG rel	ABHD5-PLIN5 conf	HNF4 split-luc
CN(C)c1ccc(/C=[N+](\[O-])C(C)(C)/C=N/O)cc1	18	-1	2	i	5	/	/
CN(C)CCCN(C(=O)c1ccco1)c1nc2ccc(Cl)cc2s1	8	12	24*	i	9	18	10
Oc1cccc(Nc2nc(N3CCOCC3)nc(N3CCOCC3)n2)c1	-4	14	25*	i	19	9	15*
CC(Oc1ccccc1F)C(=O)NNC(=O)c1ccc(F)c(S(=O)(=O)N2CCOCC2)c1 (stereo not given)	-5	-12	63*	i	4	2	2
O=C(NCC(=O)N(c1ccc(F)cc1)C(C(=O)NC1CCCCC1)c1cccnc1)c1ccco1 (stereo not given)	-3	-4	6	i	-5	/	/
Cc1ccc(NN2C(=O)C=C(c3ccc(Cl)cc3)C2=O)cc1	3	39	95*	i	57*	101*	107*
O=C(O)CCCn1c(O)c(C=C2N=c3ccccc3=N2)sc1=S	-2	5	0	i	-6	/	/
COc1ccc(/C=C2\CCC/C(=C\c3ccc(OC)c(OC)c3OC)C2=O)c(OC)c1OC	2	-11	38*	i	-3	10	16*
COc1ccc(-c2cc(OC(=O)c3ccc(F)cc3)c3c(C)oc(C)c3c(=O)c2)cc1	22	/	/	/	/	/	/
Cc1ccc(S(=O)(=O)N2CCN(c3ccnc4cc(Cl)ccc34)CC2)cc1	-2	-10	3	i	1	/	/
O=C(O)CCCN1C(=O)/C(=C/c2cn(-c3ccccc3)nc2-c2cccs2)SC1=S	-10	0	37*	/	0	7	9
COc1cccc(CNCCc2c[nH]c3ccccc23)c1OCc1ccc(F)cc1	-8	31	19	i	-1	/	/
COc1cccc(C(=O)NCCNc2nc3cc(C)cc(C)c3cc2C#N)c1	/	-7	5	/	/	/	/
N=c1n(Cc2ccccc2)c2ccccc2n1CC(O)c1ccco1 (stereo not given)	-7	-4	23*	i	1	8	15*
CN(C)CCCN(C(=O)CCc1ccccc1)c1nc2ccc(Br)cc2s1	-2	45	39*	i	-1	27*	5
CCOc1cc(/C=C2\C(=O)N(Cc3ccc(C)cc3)C(C)=C2C(=O)OC)ccc1O	3	25	23*	i	8	50*	39*
O=C1C(C=Nc2ccccc2)=C(O)c2ccccc21	-12	-2	-19	i	34	/	/
O=C1C=C(Nc2ccc(Cl)cc2)CC(c2ccco2)C1 (stereo not given)	10	0	-2	i	-3	/	/
O=C(c1ccc(F)cc1)c1cccc(C(=O)c2ccc(F)cc2)n1	/	0	5	/	/	/	/
O=C1N/C(=C/c2ccc(N3CCOCC3)o2)C(=O)N1c1ccccc1	7	-1	80*	/	/	63*	99*
O=c1[nH]c(/C=C\c2cccc(F)c2)nc(O)c1[N+](=O)[O-]	6	-4	36*	i	-3	69*	54*
CCOc1cc(CNCCCN2CCOCC2)cc(Br)c1OCc1ccccc1Cl	0	37	30*	i	0	10	17*
Cc1ccc(NC(=S)NCC23C=CC(O2)C2C(=O)N(c4ccc(C)cc4)C(=O)C23)cc1 (stereo not given)	0	30	15	i	8	/	/
O=C(Nc1nccs1)c1ccc(Br)c(S(=O)(=O)N2CCCC2)c1	7	1	-9	i	-3	/	/
O=c1c(-c2ccco2)nc2ccccc2n1C(c1ccccn1)c1nc2ccccc2[nH]1 (stereo not given)	/	3	37*	/	/	33*	59*
SMILES	M18AAP inhibitor	Exocytosis inh	ABHD5 PLIN5 PPI	Rce1 inh	Platelet DG rel	ABHD5-PLIN5 conf	HNF4 split-luc
O=C(CN1CCC2(CC1)OCCO2)c1ccc2cc[nH]c2c1	3	0	102*	i	-9	5	10
O=c1c(-c2ccco2)nc2ccccc2n1C(CCc1ccccc1)c1nc2ccccc2[nH]1 (stereo not given)	/	16	72*	/	/	55*	10
Cc1cccc(C(=O)NCCCn2ccnc2)c1C	1	-9	102*	i	-3	3	2
Cc1cccc(CSc2nnnn2-c2ccccc2)c1	-1	-1	-1	i	-3	/	/
COc1ccc(-c2nc(CC(=O)O)cs2)cc1	-9	0	-2	i	1	/	/
O=C(CCCSc1ccccc1)Nc1nc(-c2ccco2)c(-c2ccco2)s1	9	42	21	i	-19	/	/
O=C(NCc1cccs1)C(=O)c1cn(CC(=O)N2CCCC2)c2ccccc12	8	-1	1	i	/	/	/
Cn1cnc([N+](=O)[O-])c1S(=O)(=O)Oc1ccccc1	/	0	62*	/	/	75*	95*
COc1ccc(N2C(=O)CC(c3ccccc3)CC2=O)cc1	/	-3	-4	/	/	/	/
Cc1ccc(-n2sc3cc(F)ccc3c2=O)c(C)c1	/	42	66*	/	/	63*	116*
COc1ccc(NC(=O)CCc2nnc3ccc(NCc4ccco4)nn23)cc1OC	18	1	34*	i	6	12	13*
CC1CCN(CC(=O)N2CCN(c3ccccc3)CC2)CC1	2	-2	-4	i	8	/	/
O=c1[nH][nH]c2c1[C@H](c1ccc(F)cc1)O[C@H](C1CCCCC1)C2	/	5	28*	/	/	9	26*
CC(C)COP(=O)(OCC(C)C)C(O)c1ccccc1F (stereo not given)	-15	-3	5	i	10	/	/
COc1ccccc1N1CCNC(C)C1=O (stereo not given)	-3	-2	57*	i	5	7	15*
O=C1/C(=C/c2ccccc2)Nc2ccccc21	16	5	-6	i	2	/	/
NC(=O)C(C(=O)/C=C/c1ccc(Cl)cc1)=C1SCCS1	-2	4	34*	/	1	56*	34*
C=CCOc1cccc(/C=C\c2nc(O)c([N+](=O)[O-])c(=O)[nH]2)c1	-3	-9	46*	i	17	79*	69*
Cc1ccc(S(=O)(=O)N[C@@H](Cc2ccccc2)C(=O)CCl)cc1	-10	4	53*	i	/	93*	90*
COC(=O)C1=C(C)N(Cc2ccco2)C(=O)/C1=C\c1ccc([N+](=O)[O-])cc1	0	92*	70*	i	-9	98*	95*
CCCc1nnc(NC(=O)c2nc(S(=O)(=O)Cc3cccc(C)c3)ncc2Cl)s1	-10	28	28*	i	-15	74*	42*
O=C(CCc1ccccc1)Nc1cccnc1Cl	-5	12	-1	i	3	/	/
CN1OC[C@@H]2CN(C(=O)CCc3ccccc3)[C@H](c3ccc(-n4ccnc4)cc3)C[C@@H]21	/	0	4	/	/	/	/
